# From PubChem BioAssay
# Calls of active or inactive are those of the source.
# Columns and labels:
# [1] = compound effects on differentiated 3T3-L1 adipocyte viability – cell-based, 3T3-L1 adipocytes, calcein-AM fluorescence, 48 h, basal, profiling panel (AID 1163); details: 3T3-L1 adipocytes viability, higher = more signal
# [2] = compound effects on hepatocellular carcinoma cell viability – HepG2, calcein-AM fluorescence, 48 h, basal, profiling panel (AID 1164); details: higher = more signal
# [3] = compound effects on multiple myeloma cell viability – MM1S, calcein-AM fluorescence, 48 h, basal, profiling panel (AID 1165); details: higher = more signal;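 also: viability of MM1S multiple myeloma cells under basal unstimulated conditions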
# [4] = calcein-AM signal in unstimulated myeloma cells – cell-based, calcein-AM fluorescence, 48 h, PK04 Diversity Set, profiling panel (AID 1166); details: RPMI8226 myeloma viability, higher = more signal;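 also: cells grown under basal conditions without added stimulus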
# [5] = JC-1 mitochondrial signal, unstimulated HepG2 cells – cell-based, JC-1 fluorescence, 24 h, 100 nL compound, profiling panel (AID 1167); details: HepG2 mitochondrial potential, higher = more signal
# [6] = JC-1 mitochondrial signal, unstimulated adipocytes – cell-based, JC-1 fluorescence, 3T3-L1 adipocytes, 24 h, 100 nL compound, profiling panel (AID 1168); details: JC-1 mitochondrial fluorescence, higher = more signal, called active from +8 up or from −8 down
# [7] = JC-1 mitochondrial signal, unstimulated myeloma cells – cell-based, JC-1 fluorescence, RPMI8226, 24 h, 100 nL compound, profiling panel (AID 1169); details: JC-1 mitochondrial potential fluorescence, higher = more signal
# [8] = JC-1 mitochondrial signal, unstimulated MM1S myeloma – cell-based, JC-1 fluorescence, 24 h, 100 nL compound, profiling panel (AID 1170); details: MM1S mitochondrial potential, higher = more signal
# [9] = resazurin metabolic signal in A549 cells – cell-based, resazurin fluorescence, 24 h, PK04 Diversity Set, profiling panel (AID 1171); details: A549 viability, higher = more signal, called active from +8 up or from −8 down
# [10] = resazurin metabolic signal in HepG2 cells – cell-based, resazurin fluorescence, 24 h, PK04 Diversity Set, profiling panel (AID 1172); details: HepG2 viability, higher = more signal
# [11] = budding yeast growth changes without added modifier – OD600, strain BY4716, 24 h, basal condition, primary screen (AID 1173); details: S. cerevisiae BY4716 growth, OD600, 24 h; higher = more signal, called active from +8 up or from −8 down
# [12] = viability profiling in MM1S myeloma cells – cell-based, resazurin fluorescence, basal, 24 h, PK04 Diversity Set, profiling panel (AID 1174); details: higher = more signal, called active from +8 up or from −8 down
# [13] = biological target: Dihydroorotate dehydrogenase (quinone), mitochondrial (Plasmodium falciparum (isolate 3D7)) (UniProt Q08210); assay: inhibition of P. falciparum DHODH – biochemical, C-terminal His tag, absorbance 600 nm, primary screen (AID 1175); details: PfDHODH enzyme, DCIP absorbance 600 nm; higher = more signal, called active from +8 up or from −8 down;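 also: recombinant parasite enzyme with a five histidine tag at its C terminus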
# Sequence of Dihydroorotate dehydrogenase (quinone), mitochondrial (Plasmodium falciparum (isolate 3D7)) (Q08210 whole entry, looked up): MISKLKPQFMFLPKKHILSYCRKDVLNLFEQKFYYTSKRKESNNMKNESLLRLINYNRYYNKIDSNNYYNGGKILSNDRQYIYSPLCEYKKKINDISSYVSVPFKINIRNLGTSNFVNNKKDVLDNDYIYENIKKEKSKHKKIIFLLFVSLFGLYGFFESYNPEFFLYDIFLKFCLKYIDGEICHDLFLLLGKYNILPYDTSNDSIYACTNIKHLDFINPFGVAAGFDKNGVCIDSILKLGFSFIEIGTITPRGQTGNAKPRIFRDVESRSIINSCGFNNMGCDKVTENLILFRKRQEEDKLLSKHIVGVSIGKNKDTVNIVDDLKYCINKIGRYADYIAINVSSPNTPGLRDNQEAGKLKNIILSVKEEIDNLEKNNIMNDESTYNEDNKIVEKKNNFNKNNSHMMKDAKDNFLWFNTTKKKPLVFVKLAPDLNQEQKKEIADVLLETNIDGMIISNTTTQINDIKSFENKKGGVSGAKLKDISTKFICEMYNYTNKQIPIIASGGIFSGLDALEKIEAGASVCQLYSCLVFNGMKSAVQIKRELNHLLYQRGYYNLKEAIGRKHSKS
# [14] = growth modulation of vineyard yeast isolate – strain RM11-1a, OD600, basal, 24 h, primary screen (AID 1177);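 also: cultures grown under basal conditions with no added stressor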; details: S. cerevisiae RM11-1a growth, OD600, 24 h; higher = more signal, called active from +8 up or from −8 down
# [15] = growth of efflux-deficient E. coli DRC39 – strain DRC39, OD650, 24 h, E. coli filamentation inducers, primary screen (AID 1178);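 also: growth measured as culture turbidity by optical density at 650 nm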; details: E. coli DRC39 acrAB, higher = more signal, called active from +8 up or from −8 down
# [16] = growth of efflux-deficient E. coli DRC39 – strain DRC39, OD650, 48 h, E. coli filamentation inducers, primary screen (AID 1179);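 also: screen aims at cell division blockers that make cells filament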; details: E. coli DRC39 delta-acrAB growth, higher = more signal, called active from +8 up or from −8 down
# [17] = viability profiling in RPMI8226 myeloma cells – cell-based, resazurin fluorescence, basal, 24 h, PK04 Diversity Set, profiling panel (AID 1180); details: higher = more signal;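 also: RPMI8826 multiple myeloma cell line at 5000 cells per well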
# [18] = biological target: E3 ubiquitin-protein ligase XIAP (Homo sapiens) (UniProt P98170); assay: small molecules binding XIAP protein – biophysical, small-molecule microarray, fluorescence 635 nm, primary screen (AID 1181); details: higher = more signal;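 also: score merges 667 nm emission and signal to noise over triplicate slides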
# Sequence of E3 ubiquitin-protein ligase XIAP (Homo sapiens) (P98170 whole entry, looked up, the tested form may be a part): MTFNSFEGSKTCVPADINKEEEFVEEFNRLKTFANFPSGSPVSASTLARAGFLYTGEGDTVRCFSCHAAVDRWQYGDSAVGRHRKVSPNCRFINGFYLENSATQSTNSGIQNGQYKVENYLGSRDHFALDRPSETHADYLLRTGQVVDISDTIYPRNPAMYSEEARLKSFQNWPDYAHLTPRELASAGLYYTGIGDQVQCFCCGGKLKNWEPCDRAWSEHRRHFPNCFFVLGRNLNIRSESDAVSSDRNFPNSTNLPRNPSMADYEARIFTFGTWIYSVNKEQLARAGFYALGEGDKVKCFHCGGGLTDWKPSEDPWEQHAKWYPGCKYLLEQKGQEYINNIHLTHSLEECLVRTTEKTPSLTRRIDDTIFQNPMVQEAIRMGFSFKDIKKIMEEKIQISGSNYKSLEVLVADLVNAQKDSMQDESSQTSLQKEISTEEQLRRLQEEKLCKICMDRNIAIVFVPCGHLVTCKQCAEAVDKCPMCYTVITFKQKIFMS
# [19] = tested on: XIP peptide (Xip251-270) binding; assay: XIP fragment 251-270 binding compounds – biochemical, small-molecule microarray, fluorescence 635/667 nm, 0.1 µg/mL protein, primary screen (AID 1182); details: fluorescent protein binding, 635 nm, higher = more signal, called active from +8 up or from −8 down
# [20] = tested on: XIP peptide (Xip251-270); assay: compounds binding XIP fragment 251-270 – biochemical, small-molecule microarray, fluorescence 635/667 nm, 0.5 µg/mL protein, primary screen (AID 1183); details: fluorescence 635 nm, higher = more signal
structure (smiles),measurement,setting,value
C=C(COC)/C(=C/C[C@H](OC(C)=O)c1cccc(OCCO)c1)c1cc(C(=O)OC)ccc1OC,z-score,[1],0.81
same,z-score,[2],-2.15
same,z-score,[3],0.0939
same,z-score,[4],-1.1
same,z-score,[5],0.616
same,z-score,[6],1.88 (inactive)
same,z-score,[7],-0.252
same,z-score,[8],0.471
same,z-score,[9],-1.03 (inactive)
same,z-score,[10],-0.231
same,z-score,[11],-17.6 (active)
same,z-score,[12],0.975 (inactive)
same,composite z-score,[13],-9.35 (active)
same,z-score,[14],-21.4 (active)
same,z-score,[15],1.24 (inactive)
same,z-score,[16],0.802 (inactive)
same,z-score,[17],0.59
same,composite z-score,[18],0.0077
same,composite z-score,[19],0.876 (inactive)
same,composite z-score,[20],0.876
CN(C)CCCC[C@@H]1NC(=O)[C@@H]2C[C@H](C(=O)NCCCCCNC(=O)CS)[C@H](c3cccc(OCCO)c3)N2C1=O,z-score,[1],1.56
same,z-score,[2],-1.33
same,z-score,[3],-0.669
same,z-score,[4],-0.348
same,z-score,[5],0.902
same,z-score,[6],0.533 (inactive)
same,z-score,[7],0.526
same,z-score,[8],0.249
same,z-score,[9],-0.42 (inactive)
same,z-score,[10],-0.0484
same,z-score,[11],-1.86 (inactive)
same,z-score,[12],0.78 (inactive)
same,composite z-score,[13],-1.83 (inactive)
same,z-score,[14],-2.53 (inactive)
same,z-score,[15],0.431 (inactive)
same,z-score,[16],-0.248 (inactive)
same,z-score,[17],0.608
same,composite z-score,[18],-0.135
same,composite z-score,[19],0.62 (inactive)
same,composite z-score,[20],-0.351
C=CCN1C(=O)[C@]2(O[C@H](CCn3cc([C@H](O)c4ccccc4)nn3)[C@@H]([Si](C)(C)c3ccc(OC)cc3)[C@@H]2C)c2cc(N3CCOC3=O)ccc21,z-score,[1],3.08
same,z-score,[2],-0.812
same,z-score,[3],-1.98
same,z-score,[4],-2.86
same,z-score,[5],3.15
same,z-score,[6],2.62 (inactive)
same,z-score,[7],-0.906
same,z-score,[8],-0.286
same,z-score,[9],-2.25 (inactive)
same,z-score,[10],-1.22
same,z-score,[11],-0.506 (inactive)
same,z-score,[12],-0.72 (inactive)
same,composite z-score,[13],-0.175 (inactive)
same,z-score,[14],0.58 (inactive)
same,z-score,[15],1.84 (inactive)
same,z-score,[16],1.06 (inactive)
same,z-score,[17],-1.23
same,composite z-score,[18],-0.0721
same,composite z-score,[19],0.865 (inactive)
same,composite z-score,[20],-0.0533
COC(=O)C(CC#Cc1ccc2c(c1)[C@]1(C(=O)N2)[C@H](c2ccccc2OCCO)N2[C@H](c3ccccc3)[C@H](c3ccccc3)OC(=O)[C@H]2[C@@H]1C(=O)N1CCCCCCC1)C(=O)OC,z-score,[1],1.89
same,z-score,[2],-0.0172
same,z-score,[3],0.578
same,z-score,[4],-0.576
same,z-score,[5],0.87
same,z-score,[6],-0.239 (inactive)
same,z-score,[7],-0.395
same,z-score,[8],-1.32
same,z-score,[9],1.9 (inactive)
same,z-score,[10],0.0437
same,z-score,[11],1.31 (inactive)
same,z-score,[12],1.19 (inactive)
same,composite z-score,[13],-2.8 (inactive)
same,z-score,[14],1.23 (inactive)
same,z-score,[15],0.723 (inactive)
same,z-score,[16],-0.34 (inactive)
same,z-score,[17],1.17
same,composite z-score,[18],1.72
same,composite z-score,[19],6.51 (inactive)
same,composite z-score,[20],0.937
C=C[C@H](OC)[C@@H](OC(=O)Nc1ccc(OC)cc1)c1ccc(OC)c(O)c1,z-score,[1],0.922
same,z-score,[2],-0.737
same,z-score,[3],0.478
same,z-score,[4],0.294
same,z-score,[5],-0.638
same,z-score,[6],1.02 (inactive)
same,z-score,[7],0.756
same,z-score,[8],0.206
same,z-score,[9],0.304 (inactive)
same,z-score,[10],0.895
same,z-score,[11],-1.01 (inactive)
same,z-score,[12],1.12 (inactive)
same,composite z-score,[13],0.465 (inactive)
same,z-score,[14],0.0923 (inactive)
same,z-score,[15],1.89 (inactive)
same,z-score,[16],1.29 (inactive)
same,z-score,[17],1.15
same,composite z-score,[18],0.0073
same,composite z-score,[19],1.11 (inactive)
same,composite z-score,[20],-1.18
CC(C)N1CC=CC23O[C@@H]4/C=C\CCCOC(=O)C4[C@H]2C(=O)N(CCCO)[C@@H]3C1=O (stereo not given in full),z-score,[1],0.834
same,z-score,[2],0.152
same,z-score,[3],0.827
same,z-score,[4],0.311
same,z-score,[5],0.795
same,z-score,[6],0.32 (inactive)
same,z-score,[7],0.747
same,z-score,[8],0.789
same,z-score,[9],0.817 (inactive)
same,z-score,[10],0.129
same,z-score,[11],0.11 (inactive)
same,z-score,[12],0.791 (inactive)
same,composite z-score,[13],-0.506 (inactive)
same,z-score,[14],1.05 (inactive)
same,z-score,[15],1.36 (inactive)
same,z-score,[16],1.25 (inactive)
same,z-score,[17],1.78
same,composite z-score,[18],0.0126
same,composite z-score,[19],0.015 (inactive)
same,composite z-score,[20],-0.556
CC(=O)NCCCC[C@@H]1NC(=O)[C@@H]2C[C@H](C(=O)O)[C@H](c3cccc(OCCO)c3)N2C1=O,z-score,[1],0.75
same,z-score,[2],-0.988
same,z-score,[3],-1.8
same,z-score,[4],0.267
same,z-score,[5],1.31
same,z-score,[6],0.317 (inactive)
same,z-score,[7],0.501
same,z-score,[8],0.483
same,z-score,[9],0.537 (inactive)
same,z-score,[10],0.377
same,z-score,[11],0.178 (inactive)
same,z-score,[12],0.636 (inactive)
same,composite z-score,[13],-0.252 (inactive)
same,z-score,[14],1.2 (inactive)
same,z-score,[15],0.504 (inactive)
same,z-score,[16],0.167 (inactive)
same,z-score,[17],0.873
same,composite z-score,[18],-0.363
same,composite z-score,[19],1.41 (inactive)
same,composite z-score,[20],1
CC(C)(C)OC(=O)CC[C@@]1(C(=O)N2CCOCC2)N=C(c2ccc(OCCCO)cc2)O[C@@H]1c1ccccc1,z-score,[1],0.861
same,z-score,[2],-0.215
same,z-score,[3],0.317
same,z-score,[4],0.414
same,z-score,[5],0.652
same,z-score,[6],1.08 (inactive)
same,z-score,[7],-0.959
same,z-score,[8],0.609
same,z-score,[9],1.6 (inactive)
same,z-score,[10],0.957
same,z-score,[11],0.0776 (inactive)
same,z-score,[12],1.43 (inactive)
same,composite z-score,[13],0.464 (inactive)
same,z-score,[14],0.732 (inactive)
same,z-score,[15],2.19 (inactive)
same,z-score,[16],0.869 (inactive)
same,z-score,[17],1.53
same,composite z-score,[18],0.105
same,composite z-score,[19],1.6 (inactive)
same,composite z-score,[20],-0.326
C=CCNC(=O)[C@@H]1[C@H]2C(=O)O[C@H](c3ccccc3)[C@H](c3ccccc3)N2[C@H](c2ccc(O)cc2)[C@@]12C(=O)Nc1ccc(C#Cc3ccc(OC)cc3)cc12,z-score,[1],1.12
same,z-score,[2],-2.27
same,z-score,[3],-2.63
same,z-score,[4],-4.22
same,z-score,[5],-2.39
same,z-score,[6],2.94 (inactive)
same,z-score,[7],-1.16
same,z-score,[8],-0.975
same,z-score,[9],-1.58 (inactive)
same,z-score,[10],-0.322
same,z-score,[11],-0.267 (inactive)
same,z-score,[12],-1.64 (inactive)
same,composite z-score,[13],-1.35 (inactive)
same,z-score,[14],-0.411 (inactive)
same,z-score,[15],-0.071 (inactive)
same,z-score,[16],0.773 (inactive)
same,z-score,[17],-3.89
same,composite z-score,[18],-0.0932
same,composite z-score,[19],0.507 (inactive)
same,composite z-score,[20],0.543
